Measurements: PubChem BioAssay AID1159580 (chemical genetic matrix, 2015)
“And” between values parts separate entries of the source, which are not always exact repeats. Equal entries are not always repeated. Screen size: about 5,500 compounds; about 2,000 (36%) were called active. About 18% were inconclusive and are not listed. No stated cut-off is given here; in the data, active means normalized growth mostly below about 0.91 (no sharp cut-off); inconclusive means no clear call, values can overlap the other calls; inactive means mostly above about 0.92. This is one part of the list.

Assay: chemical genetic growth profiling, strain panel (AID 1159580);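 further: tested at 20 µM; growth read once vehicle control cultures reached saturation at 30 °C; 1 = growth at the plate median or of vehicle wells; lower values mean less growth of the strain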
Details: S. cerevisiae deletion strains, growth OD

Measured: normalized growth

C#C[C@]1(OC(C)=O)CCC2C3CCC4=CC(=O)CC[C@@H]4C3CC[C@@]21C (some centres not stated)
inactive: locus YAL013W, strain DEP1, hits give low values 0.97 | locus YAL021C, strain ccr4, hits give low values 0.988 | locus YAL026C, strain drs2, hits give low values 0.984 | locus YAL030W, strain snc1, hits give low values 0.986 | locus YBL061C, strain skt5, hits give low values 0.981 | locus YBR009C, strain hhf1, hits give low values 0.991 | locus YBR021W, strain FUR4, hits give low values 0.98 | locus YBR023C, strain chs3, hits give low values 0.976 | locus YBR171W, strain sec66, hits give low values 0.974 | locus YBR229C, strain ROT2, hits give low values 0.953 | locus YBR231C, strain swc5, hits give low values 1.01 | locus YBR279W, strain paf1, hits give low values 0.977 | locus YCL011C, strain gbp2, hits give low values 0.985 | locus YCL016C, strain dcc1, hits give low values 0.974 | locus YCL029C, strain bik1, hits give low values 0.96 | locus YCL069W, strain vba3, hits give low values 0.973 | locus YCR088W, strain abp1, hits give low values 0.99 | locus YDL005C, strain med2, hits give low values 0.971 | locus YDL035C, strain GPR1, hits give low values 0.972 | locus YDL040C, strain nat1, hits give low values 0.985 | locus YDL074C, strain BRE1, hits give low values 0.965 | locus YDL101C, strain DUN1, hits give low values 0.97 | locus YDL134C, strain PPH21, hits give low values 0.948 | locus YDL185W, strain tfp1, hits give low values 0.976 | locus YDL192W, strain arf1, hits give low values 0.961 | locus YDR001C, strain nth1, hits give low values 0.999 | locus YDR069C, strain doa4, hits give low values 0.969 | locus YDR101C, strain arx1, hits give low values 0.977 | locus YDR137W, strain rgp1, hits give low values 0.982 | locus YDR159W, strain sac3, hits give low values 0.936 | locus YDR162C, strain NBP2, hits give low values 0.961 | locus YDR195W, strain ref2 0.978 | locus YDR297W, strain sur2, hits give low values 0.994 | locus YDR318W, strain mcm21, hits give low values 0.941 | locus YDR334W, strain swr1, hits give low values 1.02 | locus YDR335W, strain msn5, hits give low values 0.978 | locus YDR388W, hits give low values 0.966 | locus YDR392W, strain spt3, hits give low values 0.828 | locus YDR502C, strain sam2, hits give low values 0.949 | locus YEL003W, strain gim4, hits give low values 1.01 | locus YEL037C, strain rad23, hits give low values 1 | locus YEL061C, strain CIN8 (second series), hits give low values 0.991 | locus YEL061C, strain CIN8, hits give low values 0.978 | locus YER015W, strain faa2, hits give low values 0.995 | locus YER016W, strain bim1, hits give low values 0.988 | locus YER110C, hits give low values 0.97 | locus YER111C, strain swi4, hits give low values 0.985 | locus YER155C, strain BEM2 (second series), hits give low values 0.975 | locus YER155C, strain BEM2, hits give low values 0.971 | locus YER167W, strain BCK2, hits give low values 0.974 | locus YFR010W, strain ubp6, hits give low values 1 | locus YGL078C, strain dbp3, hits give low values 0.989 | locus YGL086W, strain mad1, hits give low values 0.957 | locus YGL167C, strain pmr1, hits give low values 0.993 | locus YGL173C, strain kem1, hits give low values 0.989 | locus YGL227W, strain vid30, hits give low values 0.975 | locus YGL240W, strain doc1, hits give low values 1 | locus YGL248W, strain PDE1, hits give low values 0.967 | locus YGL253W, strain hxk2, hits give low values 1.01 | locus YGR135W, strain pre9, hits give low values 0.925 | locus YGR252W, strain gcn5, hits give low values 1.07 | locus YHR013C, strain ard1, hits give low values 0.955 | locus YHR027C, strain rpn1, hits give low values 1.01 | locus YHR030C, strain SLT2, hits give low values 0.975 and 0.933 | locus YHR079C, strain IRE1 (second series), hits give low values 0.969 | locus YHR079C, strain IRE1, hits give low values 0.92 | locus YHR094C, strain hxt1, hits give low values 0.981 | locus YHR129C, strain ARP1, hits give low values 0.974 | locus YHR142W, strain chs7, hits give low values 1 | locus YHR200W, strain rpn10, hits give low values 0.963 | locus YIL066C, strain RNR3, hits give low values 0.965 | locus YIL073C, strain SPO22, hits give low values 0.926 | locus YIL125W, strain kgd1, hits give low values 0.971 | locus YIR030C, strain dcg1, hits give low values 0.961 | locus YJL092W, strain hpr5, hits give low values 1 | locus YJL095W, strain BCK1 (second series), hits give low values 0.984 | locus YJL095W, strain BCK1, hits give low values 0.926 and 0.95 | locus YJL115W, strain asf1, hits give low values 0.982 | locus YJL129C, strain trk1, hits give low values 0.975 | locus YJL134W, strain LCB3, hits give low values 0.973 | locus YJL154C, strain vps35, hits give low values 0.985 | locus YJL164C, strain tpk1, hits give low values 0.99 | locus YJL166W, strain qcr8, hits give low values 0.995 | locus YJL168C, strain set2, hits give low values 0.97 | locus YJL187C, strain SWE1 (second series), hits give low values 0.961 | locus YJR043C, strain POL32, hits give low values 1.03 | locus YJR066W, strain TOR1, hits give low values 0.903
